TrxR1 substrate: is turned over as a substrate by rat TrxR1 | Potency, µM (top dose mostly 114 µM), for inactives: at the top dose activity change, negative = substrate turnover | purified TrxR1 substrate turnover, NADPH consumption readout | O89049 | AID 588456 | hit rate 0.01% among 390,000; note: nearly all actives have a fitted effect of over 50% in size
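Rat TrxR1, dispensed at 90 nM, was prereduced with 400 uM NADPH (final) for 5 min at ~22 deg C, then incubated with compound 15 min before 400 uM selenite. A first-read NADPH fluorescence drop versus no-compound background flagged substrates.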
VDR inhibitor: vitamin D3 receptor (human) inhibition | P11473 | VDR-SRC2-3 peptide fluorescence polarization, 2 h | Potency, µM, for inactives: max response, negative = inhibition, most hits filed as inhibitors | hit rate 0.93% among 400,000
Target sequence (P11473 whole entry, looked up): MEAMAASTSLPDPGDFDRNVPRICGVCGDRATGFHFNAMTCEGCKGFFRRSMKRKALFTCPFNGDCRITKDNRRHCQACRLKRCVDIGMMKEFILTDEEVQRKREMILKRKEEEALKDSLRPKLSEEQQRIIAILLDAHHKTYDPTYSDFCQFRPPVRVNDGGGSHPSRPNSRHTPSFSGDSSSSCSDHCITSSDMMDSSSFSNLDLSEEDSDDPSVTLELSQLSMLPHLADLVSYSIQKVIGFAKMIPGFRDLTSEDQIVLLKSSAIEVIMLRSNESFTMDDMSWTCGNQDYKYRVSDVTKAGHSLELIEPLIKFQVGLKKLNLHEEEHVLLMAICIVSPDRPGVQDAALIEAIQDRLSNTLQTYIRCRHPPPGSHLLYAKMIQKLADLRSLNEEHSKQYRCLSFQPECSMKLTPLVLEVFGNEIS
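Measured by FP: displacement of SRC2-3 coactivator peptide from VDR by library compounds, following a two-hour ambient incubation.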
KAT2A inh: blocks human GCN5L2 histone acetyltransferase; AID 504327; Potency, µM (titrated, usually from 58.9 µM), for the others: at the highest dose activity change, negative = inhibition, hits mostly inhibitors; GCN5L2 HAT assay, ThioGlo1 CoA-SH fluorescence; hit rate 0.21% among 390,000; Q92830
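GCN5L2 (20 nM) in 50mM HEPES pH 7.5, 0.1mM EDTA, 0.01% Tween-20 preincubated 15 min with compounds at room temperature. Reaction started with H3(1-25) 75uM, acetyl-CoA 70uM, ThioGlo1 50uM; CoA-thiol fluorescence (Ex340/Em540) read at 0 and 20 min.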
TrxR1 inh: rat TrxR1 inhibition; O89049; recombinant rTrxR1, NADPH fluorescence consumption, selenite substrate; Potency, µM (highest dose often 114 µM), inactives show at the top dose activity change, negative = inhibition, actives largely listed as inhibitors; hit rate 1% among 390,000; note: nearly all actives have a fitted effect of over 65% in size
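Rat TrxR1 (90 nM in the dispensed reagent) was pre-reduced with 400 uM NADPH for 5 min at room temperature, then incubated with compound for 15 min. After 400 uM selenite was added, NADPH fluorescence (Ex 340/Em 450 nm) was followed for 8 min.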
* = called active by the depositor; ? = inconclusive; nt = no result given; ! = a repeat was not active; [ ] = another dose, or the depositor's remark. A selection: hits, their analogues and other compounds. The true share with any hit is near 1.8%. Calls come from the whole dose curve; as a rule, active = well fitted curve in the direction sought with a large enough effect; inconclusive = small, poorly fitted or top-dose-only effect, or another doubt; inactive = no such curve, though single readings can be large; an effect the other way counts as inactive or inconclusive. % is set by controls: 0 for no effect and ±100 for the full control effect; potency is the fitted concentration of half-maximal effect.

SMILES	TrxR1 substrate	VDR inhibitor	KAT2A inh	TrxR1 inh
CCCCC/C=C\C/C=C\CCCCCCCC(=O)NCCO	nt	?	2.8%	nt
CCNN	nt	-0.3%	-23.7%	nt
CN1C(=O)[C@]23CC4=CC=C[C@H](O)[C@H]4N2C(=O)[C@@]1(CO)SS3	nt	3.98µM*	-11.9%	nt
CCCCC/C=C\C/C=C\C/C=C\C/C=C\CCCC(=O)NC1CC1	nt	?	0.7%	nt
Nc1c([N+](=O)[O-])ccc(Oc2ccccc2)c1Cl	nt	3.0%	5.4%	nt
Cc1ccc(NC2C(=O)NC(=O)NC2=O)cc1	-12.4%[57.1 µM]	14.1µM*	nt	-8.2%[2.29 µM]
O=C(CCl)c1ccc(Oc2ccc(C(=O)CCl)cc2)cc1	nt	7.08µM*	?	nt
O=C(OC1Cc2c(O)cc(O)cc2OC1c1cc(O)c(O)c(O)c1)c1cc(O)c(O)c(O)c1 (stereo not given)	nt	50.1µM*	?	nt
C/C=C/C/C=C/CCC(=O)[C@H]1O[C@H]1C(N)=O	nt	?	-2.2%	nt
N#CC(C#N)=Cc1ccc(O)c(O)c1	4.4%[57.1 µM]	50.1µM*	-16.5%	16.8µM*
CCN1C(=O)C(=Cc2ccc(C)s2)C(=O)N(CC)C1=S	-3.9%	?	-29.6%	14.1µM*
COc1ccc(CN2Cc3cnnn3-c3ccccc3C2C#N)cc1 (stereo not given)	2.8%	20µM*	nt	-17.0%
O=C1C=C2C(=CCOC2O)O1 (stereo not given)	nt	12.6µM*	7.8%	nt
CCOC(=O)N1C(C)CN(/[N+]([O-])=N/Oc2ccc([N+](=O)[O-])cc2[N+](=O)[O-])CC1C (stereo not given)	-11.8%	-14.1%	nt	25.1µM*
CN1CCC[C@@H]1c1cccnc1	nt	4.4%	?	nt
N[C@]1(C(=O)O)CC[C@@H](C(=O)O)C1 (racemic)	nt	0.8%	5.3%	nt
[O]=[Sb]([OH])([OH])[c]1ccccc1	-1.0%	79.4µM*	nt	6.31µM*
Cc1cccc(N2C(=O)NC(=O)/C(=C\c3ccc4c(c3)CCCN4Cc3ccccc3)C2=O)c1	11.5%[57.1 µM]	?	-16.6%	?
CCOC(=O)c1oc2ccc(S(=O)(=O)n3nc(-c4ccc(Br)cc4)cc3N)cc2c1C	-0.5%	-19.2%	1.8%	29.6%
COc1ccc(/C=C2/C(=O)NC(=O)N(c3ccc(C)c(C)c3)C2=O)cc1CN1C(=O)c2ccccc2C1=O	0.3%[57.1 µM]	50.1µM*	38.3%	?
O=[N+]([O-])c1ccc(N2CC2)c([N+](=O)[O-])c1	-13.7%	0.1%	nt	1.2%
Cc1ccc2c(c1)Cc1c(C(=O)NN3CCCCC3)nn(-c3ccc(Cl)cc3Cl)c1-2	nt	-0.4%	?	nt
Cc1cccc(Oc2nc3c(C)cccn3c(=O)c2/C=C(\C#N)c2nc3ccccc3s2)c1	16.1%	?	-2.7%	48.7%
CCCCC/C=C\C/C=C\C/C=C\C/C=C\CCCC(=O)N[C@H](C)CO	nt	35.5µM*!	3.7%	nt
COc1ccc(-c2cc3nc(C)c(CCC(=O)N4CCN(c5cc(C)ccc5C)CC4)c(C)n3n2)c(OC)c1	17.7%	2.1%	0.6%	40.9%
SMILES	TrxR1 substrate	VDR inhibitor	KAT2A inh	TrxR1 inh
COc1cc(/C=C2\C(=O)NC(=O)N(CCc3ccc(F)cc3)C2=O)ccc1O	-9.4%	?	-2.2%	14.1µM*
CN1C2CC(OC(=O)[C@H](CO)c3ccccc3)CC1C1OC12 (stereo not given in full)	9.8%[57.1 µM]	-0.1%	-7.1%	19.9%[57.1 µM]
CC(=O)N1CC[N+](C)(C)CC1	nt	1.2%	20µM*	nt
O=C(CCl)c1ccc(O)c(O)c1	-2.0%	nt	nt	?
Oc1cc[c]([Hg][Cl])cc1	nt	3.98µM*	0.141µM*	nt
O=S(=O)(c1ccc(O)cc1)c1ccc(O)cc1	-2.1%	-7.0%	1.7%	7.5%
C=C1[C@@H]2C[C@]3(C(CC2=O)[C@]24C5C[C@H]3[C@H]2N(CC)C[C@]5(C)CC[C@@H]4O)[C@@H]1O (stereo not given in full)	nt	-13.5%	-1.0%	nt
COc1cc2c3cc1Oc1c(OC)c(OC)cc4c1[C@@H](Cc1ccc(OC(=O)c5ccc([N+](=O)[O-])cc5)c(c1)Oc1ccc(cc1)C[C@@H]3N(C)CC2)N(C)CC4	nt	?	0.0%	nt
CCN(CC)CCCCN1c2ccccc2Oc2ccc(Cl)cc21	nt	?	0.0%	nt
C=CC[C@@H](CC/C=C/C=C/CC/C=C\[C@@H]1CSC([C@@H]2C[C@@H]2C)=N1)OC	-0.3%	?	0.2%	50.1µM*
Cc1cc(/C=C2/C(=O)NC(=O)N(Cc3ccco3)C2=O)c(C)n1-c1ccccc1O	-9.0%	31.8%	-9.4%	-9.9%
CCOC(=O)c1c(/N=C/C2C(=O)NC(=S)NC2=O)sc2c1CCC2	-3.8%[57.1 µM]	?	0.4%	17.8µM*
N#Cc1c(/N=C/C2C(=O)NC(=S)NC2=O)sc2c1CCCC2	-5.1%	?	-1.1%	22.4µM*
CCC(C)N1C(=O)/C(=C/c2ccc3c(c2)CCN3CCCCl)C(=O)NC1=S (stereo not given)	0.3%	0.6%	2.4%	12.6µM*
CCC1CN2CCC1CC2C(O)c1ccnc2ccc(OC)cc12 (stereo not given)	nt	2.8%	-6.5%	nt
O=C1NC(=O)C(Nc2ccccc2)C(=O)N1	-6.4%[57.1 µM]	25.1µM*	nt	-5.0%[2.29 µM]
C[C@](O)(CS(=O)(=O)c1ccc(F)cc1)C(=O)Nc1ccc(C#N)c(C(F)(F)F)c1	nt	-11.1%	-5.6%	nt
CNCC(N)C(=O)O (stereo not given)	nt	-13.3%	0.0%	nt
C[C@H]1[C@@H](O)[C@@H](C)/C=C\C=CCC\C=C/C=C\C=C/C=C[C@@H](O[C@H]2O[C@@H](C)[C@@H](O)[C@@H](N)[C@@H]2O)C[C@@H]2O[C@@](O)(C[C@@H](O)[C@H]2C(=O)O)C[C@@H](O)[C@@H](O)CC[C@@H](O)C[C@@H](O)C[C@@H](O)CC(=O)O[C@H]1C	nt	-1.1%	-7.1%[21.4 µM]	nt
C=CCN1C(=O)/C(=C/c2cc(C)n(-c3ccccn3)c2C)C(=O)NC1=S	-14.5%	-35.7%	-1.5%	50.1µM*
C=C1C(=O)OC2CC3(C)OC3CCC(C)=CC(OC(C)=O)C12 (stereo not given)	11.9%[57.1 µM]	70.8µM*	nt	?
CCCCC/C=C\C/C=C\C/C=C\C/C=C\CCCC(=O)OC(CO)CO	nt	35.5µM*!	?	nt
CCOC(=O)c1c(/N=C/C2C(=O)NC(=S)NC2=O)sc(C)c1C	nt	nt	-1.3%	nt
C/C1=C/C(=O)O[C@@H]2C[C@@H](CC[C@H](C)/C=C\CC1)O[C@@](O)(C1CSC(=O)N1)C2 (stereo not given in full)	nt	?	-13.1%	nt
CO/C1=C\C(C)=C\[C@@H](C)[C@@H](O)[C@@H](C)C/C(C)=C/C=C/[C@H](OC)[C@@H]([C@@H](C)[C@@H](O)[C@H](C)[C@@]2(O)C[C@@H](O)[C@H](C)C(C(C)C)O2)OC1=O (stereo not given in full)	nt	?	-17.7%	nt
CCOC(=O)c1cc(C)sc1/N=C/C1C(=O)NC(=S)NC1=O	-4.9%[57.1 µM]	?	-7.5%	0.708µM*
COc1ccc(CN2Cc3cnnn3-c3ccccc3C2c2ccccc2)cc1 (stereo not given)	-5.5%	2.7%	nt	1.3%
NC(=O)O	nt	8.9%	-17.1%	nt

Screening results (PubChem BioAssay)
